Results with a measured potency or affinity are listed apart. Results filed as inconclusive are left out. The source made the active and inactive calls. Unless noted, how the calls were made is not given here.
What was measured:
[1] = RMG-1 ovarian cancer cell viability loss – cherry-pick, dose response (AID 687029;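 active means signal drop whose fitted half-maximal concentration is at most twice the top valid dose, in every test run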;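 further: cells exposed to compound for 96 hours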)
[2] = IOSE-T80 viability loss, PAX8-independent line – cell-based, cherry-pick, selectivity assay for PAX8 inhibitor project, dose response (AID 687032;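 active means fitted half-maximal concentration for viability loss no higher than twice the top valid dose, in every repeat run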;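 further: cells exposed to compound for 96 h before reading; 0% = neutral control wells and -100% = 2 µM mitoxantrone kill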)
[3] = CMV-driven luciferase expression suppression in HEK293 – cell-based, luminescence, dry powder, counter-screen for Pax8 inhibitor project, dose response (AID 743020;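 active means signal-lowering compounds whose fitted half-maximal concentration is at or below twice the top tested dose in every run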;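 further: HEK293 cells stably expressing the CMV luciferase reporter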)
[4] = general cell-killing toxicity readout – plate reader, dry powder samples, cytotoxicity control for PAX8 inhibitor project, dose response (AID 743021)
[5] = IGROV1 cell killing – plate reader, dry powder samples, PAX8 inhibitor project, dose response (AID 743043);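 further: more negative means fewer viable cells or more cytotoxicity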
[6] = OVCAR-3 cell viability loss – plate reader, dry powder samples, PAX8 inhibitor project, dose response (AID 743044); details: max activity: at 35 µM, stronger effect = lower value unless noted
[7] = toxicity toward immortalized ovarian surface epithelium – cell-based, plate reader, dry powder samples, cytotoxicity control for PAX8 inhibitor project, dose response (AID 743045);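 further: 0% = neutral control median and -100% = positive control median; more negative values mean more cell killing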
[8] = A2780 cell killing – plate reader, dry powder samples, cytotoxicity control, dose response (AID 743046);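 further: 0% = neutral control wells and -100% = cytotoxic reference compound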
[9] = OVCAR8 cell viability loss – plate reader, dry powder samples, PAX8 project, dose response (AID 743197)
[10] = A549 cell cytotoxicity, dose response, cytotoxicity control, plate reader, cherry-pick, antagonist series (AID 743412);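 further: 0% = neutral control wells and -100% = positive control wells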
[11] = toxicity toward HepG2 liver cells – cell-based, plate reader, cherry-pick, antagonist series, cytotoxicity control, dose response (AID 743416);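 further: 0% = neutral control wells and -100% = positive control wells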

Measured: max activity

C[C@@H]1CCCCO[C@H](CN(C)C(=O)Nc2ccc(F)cc2)[C@@H](C)CN([C@@H](C)CO)C(=O)c2cc(NC(=O)Nc3ccc(C(F)(F)F)cc3)ccc2O1
inactive: [1] | [2] | [3] | [4] | [5] | [6] 19.8% [at 0.26 µM, stronger effect = lower value] | [7] | [8] | [9]

C[C@@H]1CCCCO[C@H](CN(C)Cc2ccc(C(F)(F)F)cc2)[C@H](C)CN([C@H](C)CO)C(=O)c2cc(NS(=O)(=O)c3ccc(F)cc3)ccc2O1
inactive: [1] | [2] | [3] | [4] | [5] | [6] -10.2% | [7] | [8] | [9]

Cc1ccc(S(=O)(=O)N[C@@H]2C=C[C@@H](CC(=O)N3CCC(Cc4ccccc4)CC3)O[C@@H]2CO)cc1
inactive: [1] | [2] | [3] | [4] | [5] | [6] -14.5% [at 16 µM, stronger effect = lower value] | [7] | [8] | [9]

C[C@@H]1CN([C@@H](C)CO)C(=O)c2ccccc2-c2ccccc2CO[C@H]1CN(C)Cc1ccccc1C(F)(F)F
inactive: [1] | [2] | [3] | [4] | [5] | [6] 28.3% [at 16 µM, stronger effect = lower value] | [7] | [8] | [9]

C[C@@H]1CCCCO[C@H](CN(C)C(=O)Cc2ccccc2)[C@H](C)CN([C@@H](C)CO)C(=O)c2cc(NC(=O)Nc3ccc(C(F)(F)F)cc3)ccc2O1
inactive: [1] | [2] | [3] | [4] | [5] | [6] 13.6% | [7] | [8] | [9]

C[C@@H]1CCCCO[C@H](CN(C)C(=O)Nc2ccc(C(F)(F)F)cc2)[C@@H](C)CN([C@@H](C)CO)C(=O)c2cc(NS(=O)(=O)c3cccs3)ccc2O1
inactive: [1] | [2] | [3] | [4] | [5] | [6] -19.5% [at 4.2 µM, stronger effect = lower value] | [7] | [8] | [9]

COc1ccccc1-c1ccc2c(c1)O[C@H](CN(C)Cc1ccc3c(c1)OCO3)[C@H](C)CN([C@@H](C)CO)S2(=O)=O
inactive: [1] | [2] | [3] | [4] | [5] | [6] 20.4% [at 4.2 µM, stronger effect = lower value] | [7] | [8] | [9]

COc1ccc(S(=O)(=O)N2CCCCN3[C@H](C2)[C@H](c2ccc(C#CC(C)C)cc2)[C@@H]3CO)cc1
inactive: [1] | [2] | [3] | [4] | [5] | [6] -13.1% [at 8 µM, stronger effect = lower value] | [7] | [8] | [9]

C[C@H]1CN([C@@H](C)CO)C(=O)c2ccccc2-c2ccccc2CO[C@H]1CN(C)S(=O)(=O)c1ccc(C(F)(F)F)cc1
inactive: [1] | [2] | [3] | [4] | [5] | [6] 11.8% [at 4.2 µM, stronger effect = lower value] | [7] | [8] | [9]

Cc1ccc(S(=O)(=O)N(C)C[C@H]2Oc3c(NC(=O)Nc4ccc(F)cc4)cccc3C(=O)N([C@@H](C)CO)C[C@H]2C)cc1
inactive: [1] | [2] | [3] | [4] | [5] | [6] -10.2% | [7] | [8] | [9]

O=C(CN1C(=O)c2ccccc2S1(=O)=O)c1ccccc1Cl
inactive: [10] | [11]

C[C@H]1CN([C@@H](C)CO)S(=O)(=O)c2ccc(C#Cc3ccccc3F)cc2O[C@@H]1CN(C)CC1CCOCC1
inactive: [1] | [2] | [3] | [4] | [5] | [7]

C[C@H](CO)N1C[C@H](C)[C@H](CN(C)Cc2ccc(C(F)(F)F)cc2)OCCCC[C@H](C)Oc2ccc(NC(=O)Nc3ccccc3)cc2C1=O
inactive: [1] | [2] | [3] | [4] | [5] | [7]

C[C@@H]1CCCCO[C@H](CN(C)C(=O)C2CCCCC2)[C@H](C)CN([C@@H](C)CO)C(=O)c2cc(NS(=O)(=O)c3ccc(Cl)cc3)ccc2O1
inactive: [1] | [2] | [3] | [4] | [5] | [7]

C[C@H]1CN([C@@H](C)CO)C(=O)Cc2cc(NC(=O)NC3CCCCC3)ccc2O[C@H]1CN(C)Cc1ccc(-c2ccccc2)cc1
inactive: [1] | [2] | [3] | [4] | [5] | [7] | [8]

C[C@@H]1CCCCO[C@@H](CN(C)Cc2ccc(Cl)c(Cl)c2)[C@H](C)CN([C@H](C)CO)C(=O)c2cc(NC(=O)c3ccccc3)ccc2O1
inactive: [1] | [2] | [3] | [4] | [5] | [7]

Cc1ccccc1-c1ccc2c(c1)O[C@H](CN(C)C(=O)Nc1ccc(C(F)(F)F)cc1)[C@@H](C)CN([C@H](C)CO)S2(=O)=O
inactive: [1] | [2] | [3] | [4] | [5] | [7] | [8]

C[C@@H]1CN([C@H](C)CO)C(=O)c2cc(NS(=O)(=O)c3ccc(F)cc3)ccc2O[C@@H](C)CCCCO[C@H]1CN(C)S(=O)(=O)c1ccc(Cl)cc1
inactive: [1] | [2] | [3] | [4] | [5] | [7]

C[C@H](NC(=O)C[C@@H]1C[C@@H]2c3cc(NC(=O)Nc4ccc(C(F)(F)F)cc4)ccc3O[C@@H]2[C@@H](CO)O1)c1ccccc1
inactive: [1] | [2] | [3] | [4] | [5] | [7]

C[C@@H]1CN([C@H](C)CO)C(=O)c2cc(NC(=O)Nc3ccc(C(F)(F)F)cc3)ccc2O[C@@H](C)CCCCO[C@H]1CN(C)C(=O)NC1CCCCC1
inactive: [1] | [2] | [3] | [4] | [5] | [7] | [8]

C[C@@H]1CCCCO[C@@H](CN(C)Cc2ccc(C(F)(F)F)cc2)[C@H](C)CN([C@H](C)CO)C(=O)c2cc(NC(=O)Nc3ccccc3)ccc2O1
inactive: [1] | [2] | [3] | [4] | [5] | [7]

C[C@@H]1CN([C@H](C)CO)C(=O)c2cc(NC(=O)Nc3ccc(C(F)(F)F)cc3)ccc2O[C@@H](C)CCCCO[C@@H]1CN(C)Cc1ccc(Cl)c(Cl)c1
inactive: [1] | [2] | [3] | [4] | [5] | [7]

C[C@@H]1CCCCO[C@@H](CN(C)S(=O)(=O)c2ccc(F)cc2)[C@H](C)CN([C@H](C)CO)C(=O)c2cc(NS(=O)(=O)c3ccc(Cl)cc3)ccc2O1
inactive: [1] | [2] | [3] | [4] | [5] | [7] | [8]

C[C@@H]1CN([C@@H](C)CO)S(=O)(=O)c2ccc(C#Cc3ccccc3F)cc2O[C@@H]1CN(C)C(=O)c1ccc2c(c1)OCO2
inactive: [1] | [2] | [3] | [4] | [5] | [7]

C[C@@H]1CCCCO[C@H](CN(C)CC2CCCCC2)[C@H](C)CN([C@@H](C)CO)C(=O)c2cc(NC(=O)Nc3ccccc3)ccc2O1
inactive: [1] | [2] | [3] | [4] | [5] | [7] | [8]

C[C@@H]1CCCCO[C@H](CN(C)S(=O)(=O)c2ccc(Cl)cc2)[C@@H](C)CN([C@@H](C)CO)C(=O)c2cc(NS(=O)(=O)c3ccc(F)cc3)ccc2O1
inactive: [1] | [2] | [3] | [4] | [5] | [7]

C[C@@H]1CCCCO[C@H](CN(C)Cc2ccc(C(F)(F)F)cc2)[C@H](C)CN([C@@H](C)CO)C(=O)c2cc(NS(=O)(=O)c3ccc(Cl)cc3)ccc2O1
inactive: [1] | [2] | [3] | [4] | [5] | [7] | [8]

C[C@H](CO)N1C[C@H](C)[C@@H](CN(C)S(=O)(=O)c2cccc(F)c2)OCc2ccccc2-c2c(n(C)c3ccccc23)C1=O
inactive: [1] | [2] | [3] | [4] | [5] | [7] | [8]

CC(=O)N1CCOc2ccc(S(=O)(=O)N3CCN(c4cccc(C(F)(F)F)c4)CC3)cc21
inactive: [1] | [2] | [3] | [4] | [5] | [7]

C[C@@H]1CN([C@H](C)CO)C(=O)c2cc(NC(=O)Nc3ccc(F)cc3)ccc2O[C@@H](C)CCCCO[C@@H]1CN(C)Cc1ccc(Cl)c(Cl)c1
inactive: [1] | [2] | [3] | [4] | [5] | [7] | [8]

Source: PubChem BioAssay
